Results filed as inconclusive are left out. The source made the active and inactive calls. Unless noted, calls follow the shape of the dose curve; as a rule, active = well fitted curve in the direction sought with a large enough effect in the repeat runs; inconclusive = weak or mixed curves; inactive = no such curve, though single readings can be large; an effect the other way counts as inactive or inconclusive.
Experiments:
[1] = qHTS assay to identify aromatase inhibitors - cell viability counter screen (AID 743084);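 also: cells stimulated with testosterone during compound exposure; nearly all actives have a fitted effect of over 55% in size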
[2] = target: Aryl hydrocarbon receptor (Homo sapiens) (UniProt P35869); assay: qHTS assay to identify small molecule that activate the aryl hydrocarbon receptor (AhR) signaling pathway (AID 743085); also: nearly all actives have a fitted effect of over 15% in size; also: potency is read from the fitted curve at half-maximal effect;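 as to activation: HG2L7.5c1 human HepG2 liver cells with stably integrated DRE-driven firefly reporter; series mostly up to about 70 µM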
Summary of the method: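 24 h compound exposure, 37C, HepG2-derived HG2L7.5c1 cells with DRE-responsive luciferase. Readouts: fluorescence viability, then luminescence at room temperature after 30 min.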

[3] = qHTS assay to identify small molecule that activate the aryl hydrocarbon receptor (AhR) signaling pathway - cell viability counter screen (AID 743086);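 also: HepG2 liver cells carrying the AhR DRE luciferase reporter; series mostly up to about 70 µM; nearly all actives have a fitted effect of over 45% in size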
Summary of the method: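 Cytotoxicity counter screen: CellTiter-Fluor signal (30 min, 37 C) in 4000 HepG2 cells/well carrying the DRE-luciferase reporter, following 24 h compound exposure at 37 C.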

[4] = target: Peroxisome proliferator-activated receptor gamma (Homo sapiens) (UniProt P37231); assay: qHTS assay to identify small molecule agonists of the peroxisome proliferator-activated receptor gamma (PPARg) signaling pathway (AID 743094; active = well fitted activation curve with a large enough effect in the signal ratio in the repeat runs, not every such curve was filed as active; the % refers to the signal ratio)
Summary of the method: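 Agonism was assessed in a beta-lactamase reporter system, HEK293H cells with a stably integrated UAS-bla construct under PPARg control; the 17 h treatment at 37C preceded a 1 h room-temperature FRET substrate read.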

[5] = target: Peroxisome proliferator-activated receptor gamma (Homo sapiens) (UniProt P37231); assay: qHTS assay to identify small molecule antagonists of the peroxisome proliferator-activated receptor gamma (PPARg) signaling pathway (AID 743191; calls by dose curve; also: series mostly up to about 63 µM; nearly all actives have a fitted effect of over 30% in size)
Summary of the method: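 Beta-lactamase reporter under UAS control in HEK293H PPARg-bla cells; compound treatment 17 h at 37C. Read-out: fluorescence intensity after 1 h room-temperature incubation with LiveBLAzer B/G FRET substrate.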

[6] = qHTS assay to identify small molecule antagonists of the peroxisome proliferator-activated receptor gamma (PPARg) signaling pathway - cell viability counter screen (AID 743194); also: nearly all actives have a fitted effect of over 55% in size
Summary of the method: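 Viability was measured as CellTiter-Glo luminescence in GeneBLAzer PPARg UAS-bla HEK293H cells. These cells had been exposed 17 h at 37 C to compounds together with rosiglitazone at 50 nM final, with the beta-lactamase readout taken in the same wells.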

[7] = qHTS assay for small molecule agonists of the antioxidant response element (ARE) signaling pathway (AID 743202; active = well fitted activation curve with a large enough effect in the signal ratio in the repeat runs, not every such curve was filed as active; the % refers to the signal ratio)
Summary of the method: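 Beta-lactamase reporter activity, read as fluorescence intensity, reflects ARE/Nrf2 pathway induction in HepG2 cells after 16 h compound exposure at 37 C; substrate loading was 2 h at room temperature.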

[8] = qHTS assay for small molecule agonists of the antioxidant response element (ARE) signaling pathway - cell viability counter screen (AID 743203; calls by dose curve; also: nearly all actives have a fitted effect of over 55% in size)
Summary of the method: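 ATP content via CellTiter-Glo luminescence served as the viability measure. Cells: ARE-bla HepG2, 2,000 per well. Exposure: 16 hrs, 37C/5% CO2.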

[9] = qHTS assay for small molecule activators of the heat shock response signaling pathway - cell viability counter screen (AID 743209); also: nearly all actives have a fitted effect of over 50% in size
Summary of the method: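 Compounds dissolved in DMSO were added to overnight-plated HSE-bla HeLa cells and left 5 h at 37 C. Cell viability was quantified by luminescence using CellTiter-Glo.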

[10] = qHTS assay for small molecule activators of the heat shock response signaling pathway (AID 743210; active = well fitted activation curve with a large enough effect in the signal ratio in the repeat runs, with a control signal flat, not every such curve was filed as active; the % refers to the signal ratio;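 also: HeLa cells with beta-lactamase reporter driven by heat shock elements; series mostly up to about 63 µM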)
Summary of the method: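 Fluorescence from a cleaved B/G FRET substrate (2.5 h, room temp) reports HSE-driven beta-lactamase in HeLa cells treated 5 h at 37 C with DMSO-dissolved compounds.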
% is scaled to controls: 0 for no effect and ±100 for the full control effect.

Sequence of Peroxisome proliferator-activated receptor gamma (Homo sapiens) (P37231 whole entry, looked up): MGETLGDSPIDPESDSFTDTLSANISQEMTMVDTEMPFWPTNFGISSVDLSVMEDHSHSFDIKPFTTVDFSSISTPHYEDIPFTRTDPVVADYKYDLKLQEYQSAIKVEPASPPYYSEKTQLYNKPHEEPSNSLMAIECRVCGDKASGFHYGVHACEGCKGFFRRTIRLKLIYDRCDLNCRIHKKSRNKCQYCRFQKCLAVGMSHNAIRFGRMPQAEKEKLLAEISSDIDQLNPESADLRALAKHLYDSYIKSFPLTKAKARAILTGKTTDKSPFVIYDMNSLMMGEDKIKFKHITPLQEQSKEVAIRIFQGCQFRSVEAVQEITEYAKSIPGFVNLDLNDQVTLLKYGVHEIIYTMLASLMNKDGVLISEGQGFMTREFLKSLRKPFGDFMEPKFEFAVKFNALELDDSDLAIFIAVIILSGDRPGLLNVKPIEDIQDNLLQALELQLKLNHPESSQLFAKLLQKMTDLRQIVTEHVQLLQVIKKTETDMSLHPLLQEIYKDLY
Sequence of Aryl hydrocarbon receptor (Homo sapiens) (P35869 whole entry, looked up): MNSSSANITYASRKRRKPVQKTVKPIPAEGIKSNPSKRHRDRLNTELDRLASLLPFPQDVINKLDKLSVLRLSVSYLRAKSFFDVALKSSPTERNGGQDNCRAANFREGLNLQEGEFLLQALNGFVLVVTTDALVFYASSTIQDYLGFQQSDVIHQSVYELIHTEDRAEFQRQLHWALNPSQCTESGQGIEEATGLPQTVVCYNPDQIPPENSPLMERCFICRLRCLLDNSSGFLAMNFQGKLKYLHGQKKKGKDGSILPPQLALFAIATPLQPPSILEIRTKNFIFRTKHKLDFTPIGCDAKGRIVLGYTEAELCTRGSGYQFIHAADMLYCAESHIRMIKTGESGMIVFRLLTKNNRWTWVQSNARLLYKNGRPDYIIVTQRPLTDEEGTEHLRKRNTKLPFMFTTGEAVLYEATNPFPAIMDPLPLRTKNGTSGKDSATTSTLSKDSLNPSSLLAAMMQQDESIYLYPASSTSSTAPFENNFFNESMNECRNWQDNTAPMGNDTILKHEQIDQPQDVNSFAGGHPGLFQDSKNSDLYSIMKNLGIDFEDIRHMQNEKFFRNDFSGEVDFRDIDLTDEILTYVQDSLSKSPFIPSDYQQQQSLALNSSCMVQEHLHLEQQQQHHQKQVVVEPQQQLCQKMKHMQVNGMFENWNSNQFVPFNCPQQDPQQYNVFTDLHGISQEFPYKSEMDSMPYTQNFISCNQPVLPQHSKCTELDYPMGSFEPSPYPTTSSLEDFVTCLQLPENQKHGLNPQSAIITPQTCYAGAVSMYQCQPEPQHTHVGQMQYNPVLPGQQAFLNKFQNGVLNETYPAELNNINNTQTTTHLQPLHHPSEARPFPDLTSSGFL

CC(C)C(=O)OCCc1ccccc1
inactive: Potency [1] | Potency [2] | Potency [3] | outcome [4] | Potency [5] | outcome [6] | Potency [7] | outcome [8] | outcome [9] | outcome [10]

CN1C(C)(C)CCCC1(C)C
inactive: Potency [1] | Potency [2] | Potency [3] | outcome [4] | Potency [5] | outcome [6] | Potency [7] | outcome [9] | outcome [10]

CCCC(=O)C(C)=O
inactive: Potency [1] | Potency [2] | Potency [3] | outcome [4] | Potency [5] | outcome [6] | Potency [7] | outcome [8] | outcome [9] | outcome [10]

CC(N)C(=O)OC(C)(C)Cc1ccc(Cl)cc1 (stereo not drawn)
inactive: Potency [1] | Potency [2] | Potency [3] | outcome [4] | Potency [5] | outcome [6] | Potency [7] | outcome [9] | outcome [10]

CCCCCCCCCC(C)=O
inactive: Potency [1] | Potency [2] | Potency [3] | outcome [4] | Potency [5] | outcome [6] | Potency [7] | outcome [8] | outcome [9] | outcome [10]

CCOC(=O)[C@H](CCc1ccccc1)N[C@@H](C)C(=O)N1C(=O)N(C)C[C@H]1C(=O)O
inactive: Potency [1] | Potency [2] | Potency [3] | outcome [4] | Potency [5] | outcome [6] | Potency [7] | outcome [8] | outcome [10]

CCN1CCc2nc(N)oc2CC1
inactive: Potency [1] | Potency [2] | Potency [3] | outcome [4] | Potency [5] | outcome [6] | Potency [7] | outcome [8] | outcome [10]

CC1(C)S[C@@H]2[C@H](N=CN3CCCCCC3)C(=O)N2[C@H]1C(=O)O
inactive: Potency [1] | Potency [2] | Potency [3] | outcome [4] | Potency [5] | outcome [6] | Potency [7] | outcome [9]

O=C(CS(=O)Cc1ccco1)NC/C=C\COc1cc(CN2CCCCC2)ccn1 (stereo not drawn)
inactive: Potency [1] | Potency [2] | Potency [3] | outcome [4] | Potency [5] | outcome [6] | Potency [7] | outcome [8] | outcome [9] | outcome [10]

CNC(=O)[C@H]1O[C@@H](n2cnc3c(NCc4cc(Cl)ccc4OCc4cc(C)no4)ncnc32)[C@H](O)[C@@H]1N
inactive: Potency [1] | Potency [2] | Potency [3] | outcome [4] | Potency [5] | outcome [6] | Potency [7] | outcome [8] | outcome [10]

CC(=O)Nc1ccc(S(=O)(=O)Cl)cc1
inactive: Potency [1] | Potency [2] | Potency [3] | outcome [4] | Potency [5] | outcome [6] | Potency [7] | outcome [8] | outcome [9] | outcome [10]

CC(=O)CCCCn1c(=O)c2c(ncn2C)n(C)c1=O
inactive: Potency [1] | Potency [2] | Potency [3] | outcome [4] | Potency [5] | outcome [6] | Potency [7] | outcome [8] | outcome [9] | outcome [10]

Nc1nnc(-c2cccc(Cl)c2Cl)c(N)n1
inactive: Potency [1] | Potency [2] | Potency [3] | outcome [4] | Potency [5] | outcome [6] | Potency [7] | outcome [9] | outcome [10]

C=C1CC/C=C(\C)CC[C@@H]2[C@@H]1CC2(C)C
inactive: Potency [1] | Potency [2] | Potency [3] | outcome [4] | Potency [5] | outcome [6] | Potency [7] | outcome [8] | outcome [9] | outcome [10]

Cc1ccc2c(c1)OCC(=O)CO2
inactive: Potency [1] | Potency [2] | Potency [3] | outcome [4] | Potency [5] | outcome [6] | Potency [7] | outcome [8] | outcome [10]

CC1COc2ccccc2N1 (stereo not drawn)
active: Potency [2] 0.969 µM
inactive: Potency [1] | Potency [3] | outcome [4] | Potency [5] | outcome [6] | Potency [7] | outcome [8] | outcome [9] | outcome [10]

ClCCCl
inactive: Potency [1] | Potency [2] | Potency [3] | outcome [4] | Potency [5] | outcome [6] | Potency [7] | outcome [8] | outcome [9] | outcome [10]

C[Si](C)=O
inactive: activity change, negative = cytotoxicity [1] -1.09% [at 8.47 µM] | activation [2] -0.45% [at 8.47 µM] | viability change, negative = cytotoxic [3] -0.537% [at 8.47 µM] | activation [4] -3.83% [at 7.08 µM] | ratio activity, negative = inhibition [5] 8.93% [at 5.95 µM] | activity change, negative = cytotoxicity [6] 17.1% [at 5.95 µM] | activation [7] -4.69% [at 8.36 µM] | activity change, negative = cytotoxicity [9] 6.74% [at 5.95 µM] | activation [10] -1.34% [at 5.95 µM]

CC(=C(CCOC(=O)C(C)C)SSC(CCOC(=O)C(C)C)=C(C)N(C=O)Cc1cnc(C)nc1N)N(C=O)Cc1cnc(C)nc1N
inactive: Potency [1] | Potency [2] | Potency [3] | outcome [4] | Potency [5] | outcome [6] | Potency [7] | outcome [9] | outcome [10]

OCCCCC(O)CO (stereo not drawn)
inactive: Potency [1] | Potency [2] | Potency [3] | outcome [4] | Potency [5] | outcome [6] | Potency [7] | outcome [8] | outcome [9] | outcome [10]

O=C(O)CCSSCCC(=O)O
inactive: Potency [1] | Potency [2] | Potency [3] | outcome [4] | Potency [5] | outcome [6] | Potency [7] | outcome [8] | outcome [10]

O=S(O)(O)=S
inactive: activity change, negative = cytotoxicity [1] 0.159% [at 8.47 µM] | activation [2] -4.49% [at 8.47 µM] | viability change, negative = cytotoxic [3] -5.98% [at 8.47 µM] | activation [4] 0.645% [at 7.08 µM] | ratio activity, negative = inhibition [5] 10.9% [at 5.95 µM] | activity change, negative = cytotoxicity [6] -0.949% [at 5.95 µM] | activation [7] -7.19% [at 8.36 µM] | viability change, negative = cytotoxic [8] 2.86% [at 8.36 µM] | activity change, negative = cytotoxicity [9] 5.21% [at 5.95 µM] | activation [10] -0.665% [at 5.95 µM]

CCCCCCCCCCl
inactive: Potency [1] | Potency [2] | Potency [3] | outcome [4] | Potency [5] | outcome [6] | Potency [7] | outcome [8] | outcome [10]

OCCN(CCO)c1cccc(Cl)c1
inactive: Potency [1] | Potency [2] | Potency [3] | outcome [4] | Potency [5] | outcome [6] | outcome [8] | outcome [9] | outcome [10]

CCOC(=O)c1ccc(OC(=O)CCCCCN=C(N)N)cc1
inactive: Potency [1] | Potency [2] | Potency [3] | outcome [4] | Potency [5] | Potency [7] | outcome [9]
